Bioassay records (PubChem)
Only some compounds are listed: those with a hit (about 21% of all), similar ones and a draw of the others.
IL1B secr inh – qHTS for Inhibitors of Inflammasome Signaling: IL-1-beta AlphaLISA Primary Screen; THP-1 LPS/ATP IL-1B secretion, AlphaLISA, 16 h; hits give low values; activity change, % at 57.5 µM; 360,000 tested, 4.7% active; AID 743279, 2014; in the data active = activity change below about -50%; inconclusive = mostly about -30% to -49%
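Secreted IL-1B measured by AlphaLISA bead assay after 16 h compound exposure of THP-1 cells; compounds (final up to 57.5 uM) added 1 h before LPS (250 ng/mL) and ATP (1.25 mM) stimulation; lower signal means less secretion.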
DT40 TDP1 CPT – qHTS for Inhibitors of human tyrosyl-DNA phosphodiesterase 1 (TDP1): qHTS in cells in presence of CPT. chicken DT40 Tdp1-/-;hTDP1 cells + 20 nM CPT, ATP luminescence, 48 h. Potency, µM (top dose mostly 46.2 µM), without a hit: at the highest dose activity change, negative = growth inhibition, hits mostly inhibitors. 420,000 tested, 12% active. AID 686979, 2013; also: potency is read from the fitted curve at half-maximal effect; nearly all actives have a fitted effect of over 55% in size
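Chicken DT40 Tdp1-/- cells stably complemented with human TDP1 were seeded at 400 cells/well in medium containing 20 nM camptothecin, exposed to pin-transferred compounds, and grown at 37 °C for at least 48 hr. Viability was read as ATP luminescence.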
RORg inh – qHTS for inhibitors of ROR gamma transcriptional activity. Nuclear receptor ROR-gamma (Mus musculus), P51450. Drosophila S2 Gal4-RORgamma UAS-luciferase reporter, 20 h. Potency, µM (highest dose often 53.6 µM), for inactives: at the top dose activity change, negative = inhibition, actives largely listed as inhibitors. 310,000 tested, 5.4% active. AID 2551, 2010; also: potency is read from the fitted curve at half-maximal effect; nearly all actives have a fitted effect of over 60% in size
Target sequence (P51450 whole entry, looked up, the tested form may be a part): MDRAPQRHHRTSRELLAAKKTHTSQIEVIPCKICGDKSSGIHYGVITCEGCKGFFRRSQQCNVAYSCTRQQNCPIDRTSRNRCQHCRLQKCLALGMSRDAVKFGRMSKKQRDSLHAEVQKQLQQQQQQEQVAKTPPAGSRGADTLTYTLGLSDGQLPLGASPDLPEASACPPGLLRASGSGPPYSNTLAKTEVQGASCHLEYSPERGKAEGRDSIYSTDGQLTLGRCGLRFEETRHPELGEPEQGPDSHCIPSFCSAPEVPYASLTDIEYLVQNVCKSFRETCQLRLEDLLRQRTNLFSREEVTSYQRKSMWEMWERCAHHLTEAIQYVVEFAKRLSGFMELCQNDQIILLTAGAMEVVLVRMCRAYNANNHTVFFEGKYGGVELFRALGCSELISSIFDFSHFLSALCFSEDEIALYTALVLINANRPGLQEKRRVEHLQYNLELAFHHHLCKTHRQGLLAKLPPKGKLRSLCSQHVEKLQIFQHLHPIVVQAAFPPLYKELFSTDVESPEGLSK
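Drosophila Schneider cells stably carrying a metallothionein-driven Gal4 DBD–ROR gamma fusion and a UAS-Photinus luciferase reporter were exposed to compound for 1 hr, then induced with copper sulfate (700 uM final) for 20 hr at ambient temperature before luminescence reading.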
ELG1 repair inh – qHTS screen for small molecules that inhibit ELG1-dependent DNA repair in human embryonic kidney (HEK293T) cells expressing luciferase-tagged ELG1. 330,000 tested, 2.3% active. Potency, µM (top dose mostly 46.1 µM), for inactives: at the highest dose activity change, negative = inhibition, hits mostly inhibitors. HEK293T ELG1-luciferase reporter, luminescence, 16 h; DNA damage induced by 5-fluorouridine. AID 504467, 2011; also: potency is read from the fitted curve at half-maximal effect; nearly all actives have a fitted effect of over 55% in size
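Overnight (16 hr) co-exposure of 2,000 cells/well to 5-fluorouridine and compound at 37 °C preceded detection. Luciferase was quantified via ONE-Glo luminescence; loss of signal denotes inhibition.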
VP16 counter – VP16 counterscreen qHTS for inhibitors of ROR gamma transcriptional activity; Drosophila S2 Gal4-VP16 UAS-luciferase, luminescence, 20 h; AID 2546, 2010; Potency, µM (doses to about 53.6 µM), for the others: top-dose activity, negative = inhibition, actives largely listed as inhibitors; 310,000 tested, 3.5% active;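 also: Gal4-VP16 expression switched on by copper sulfate through the metallothionein promoter; potency is read from the fitted curve at half-maximal effect; nearly all actives have a fitted effect of over 50% in size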
DT40 TDP1 no CPT – qHTS for Inhibitors of human tyrosyl-DNA phosphodiesterase 1 (TDP1): qHTS in cells in absence of CPT; DT40 Tdp1-/- hTDP1 cells, no CPT, ATP luminescence, 48 h; Potency, µM (top dose mostly 46.2 µM), inactives show at the highest dose activity change, negative = growth inhibition, hits mostly inhibitors; 420,000 tested, 15% active; AID 686978, 2013; also: potency is read from the fitted curve at half-maximal effect; nearly all actives have a fitted effect of over 55% in size
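No-CPT arm: Tdp1-/-;hTDP1 DT40 cells (400/well) plus compounds, incubated ≥48 hr at 37 °C. Readout CellTiter-Glo luminescence.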
An asterisk follows results filed as active; ? = inconclusive; nt = no result shown; ! = repeats disagree; [ ] = another dose, or the depositor's remark. Unless noted, calls follow the shape of the dose curve; as a rule, active = well fitted curve in the direction sought with a large enough effect; inconclusive = small, poorly fitted or top-dose-only effect, or another doubt; inactive = no such curve, though single readings can be large; an effect the other way counts as inactive or inconclusive. % is scaled to controls: 0 for no effect and ±100 for the full control effect.

SMILES	IL1B secr inh	DT40 TDP1 CPT	RORg inh	ELG1 repair inh	VP16 counter	DT40 TDP1 no CPT
Cc1cc(Cl)ccc1OCC(=O)Nc1cccc(-c2nc3ccccc3o2)c1	nt	?	nt	nt	nt	13µM*
COc1ccccc1/C=N/Nc1nc(C)cc(C)n1	10	-4%	2%	4%	-8%	-20%
COc1cc(NC(=O)CN(c2ccc(C)cc2)S(=O)(=O)c2cccc3nonc23)cc(OC)c1	nt	?	nt	nt	nt	18µM*
O=C(c1ccco1)N1CCN(Cc2cc(=O)c(OCc3ccc(F)cc3)co2)CC1	-5	?	nt	12%	nt	7%
COc1ccc(OCCN2CCCC2)cc1Nc1nnc(Cl)c(Nc2ccccc2S(C)(=O)=O)n1	19	?	nt	nt	nt	?
CCn1c(CSc2nc3ccccc3s2)n[nH]c1=S	16	?	2.5µM*	?	10µM*	?
O=C(N/N=C/c1ccc(N2CCCCC2)o1)c1ccccc1	-96*	9.2µM*	5µM*	-17%	5µM*	12µM*
CC(C)N(Cc1nc(-c2ccccc2)no1)C(=O)Cc1ccccc1	-5	-28%	7%	-10%	-1%	?
Cc1ccc(C(=O)Nc2nnc(NC(=S)Nc3ccccc3)s2)cc1	-20	?	0.28µM*	?	1.1µM*	21µM*
CC(C)(CNC(=O)c1ccc([N+](=O)[O-])c(Cl)c1)CNC(=O)c1ccc([N+](=O)[O-])c(Cl)c1	-113*	18µM*	?	?	5µM*	21µM*
CC(=NO)C1CCC2C3CCC4=CC(=NO)CCC4(C)C3C(O)CC12C (stereo not given)	25	13µM*	nt	nt	nt	16µM*
COC(=O)c1ccc(COc2cccn3c(N(C)C(=O)CCC4CCCC4)c(C)nc23)cc1	16	18µM*	nt	nt	nt	21µM*
CCC(=O)NC(=S)NNC(=O)c1ccc(OC)cc1	56	29µM*	-19%	-2%	-3%	22µM*
COC(=O)[C@]1(C)N[C@H](CN(C)C(=O)c2ccc(C)cc2)[C@@H]2C(=O)N(Cc3ccccc3)C(=O)[C@@H]21	73	3%	nt	5%	nt	-5%
COc1ccc(S(=O)(=O)CCC(=O)N2CCN(c3cccc(Cl)c3)CC2)cc1	-26	18µM*	12%	-1%	2%	10µM*
Clc1ccc(N2O[C@H]3C=C[C@@H]2C3)nc1	?	21µM*	nt	nt	nt	?
COc1cc(-c2cc3nc(NC4CCCCC4)ccn3n2)cc(OC)c1OC	9	16µM*	nt	nt	nt	10µM*
COCCn1c(=N)c(S(=O)(=O)c2ccc(F)cc2)cc2c(=O)n3cccc(C)c3nc21	-2	?	-14%	-11%	1%	8.2µM*
CCCn1c(N)c(C(=O)CSc2nnc3ccccn23)c(=O)[nH]c1=O	21	-8%	nt	5%	nt	-6%
O=C(Nc1cccc(-c2ccc(F)cc2)c1)C1CCCN(Cc2cccnc2)C1 (stereo not given)	?	?	11%	0%	6%	?
CC(=O)Nc1ccc(S(=O)(=O)N(C)CC(=O)OCC(=O)Nc2cc(C)on2)cc1	-1	-2%	nt	-1%	nt	1%
O=C(COc1ccc(F)cc1)NCC1(N2CCCCC2)CCCCC1	-13	1%	nt	30%	nt	2%
O=C(Nc1ccc2nn(-c3ccccc3)nc2c1)c1ccc2c(c1)OCO2	-12	16µM*	?	-2%	?	21µM*
COc1ccc(-n2cc(-c3ccccc3)c3c(N4CCCC(C)C4)ncnc32)cc1 (stereo not given)	nt	16µM*	nt	nt	nt	10µM*
N=C1/C(=C\c2ccc(-c3ccc(C(=O)O)cc3)o2)C(=O)N=C2SC=C(c3ccccc3)N12	?	?	17%	4%	0%	?
SMILES	IL1B secr inh	DT40 TDP1 CPT	RORg inh	ELG1 repair inh	VP16 counter	DT40 TDP1 no CPT
CCCC1NC(=S)N(C2CCCCC2)C1=O (stereo not given)	8	-16%	-40%[10 µM]	16%	?	?
C=CCNc1nc(-c2sc(NC(=O)CC)nc2C)cs1	?	?	?	11%	4%	?
COc1cccc(N2CCN(C(C)C(=O)NC34CC5CC(CC(C5)C3)C4)CC2)c1 (stereo not given)	-15	?	11%	-4%	-6%	16µM*
Cc1ccc(Nc2sc(C(=O)c3ccccc3)c(N)c2S(=O)(=O)c2ccccc2)c(C)c1	nt	?	nt	nt	nt	15µM*
COc1cc2c(cc1OC)CN(CC(=O)Nc1ccc(C)c(C)c1)CC2	-5	?	24%	?	-4%	-14%
O=C(c1cccc(F)c1)N1CCN(c2cc(N3CCCCC3)c(F)cc2[N+](=O)[O-])CC1	-74*	18µM*	?	?	?	18µM*
COc1ccc(-c2cnc3c(NC=O)cc(-c4ccccc4OC)cn23)cc1OC	32	0.029µM*	nt	nt	nt	0.0073µM*
CCOCCCNC(=O)c1c[nH]c2ccc(C)cc2c1=O	-10	1%	7%	?	15%	-27%
O=C(Nc1ccccc1C(=O)Nc1ccccc1C(=O)NCc1ccco1)c1ccco1	-2	16µM*	-27%	?	23%	?
Cc1c(NC(=O)c2ccc(COc3ccc4ccccc4c3)o2)c(=O)n(-c2ccccc2)n1C	-14	?	22%	0%	7%	23µM*
COc1ccc(C2C(CC(=O)O)=C(O)C(=O)N2c2ccccc2)cc1 (stereo not given)	29	-6%	2%	1%	-10%	-5%
CCc1nnc(NC(=O)c2cccc(C(=O)Nc3nnc(CC)s3)n2)s1	76	0.15µM*	0.018µM*	13µM*	0.18µM*	0.021µM*
CCN(CC)CCC(=O)N1c2ccccc2Sc2ccc(Cl)cc21	-71*	15µM*	20%	-8%	-1%	?
CCn1ccnc1CN1CCCC(CO)(Cc2cccc(OC)c2)C1 (stereo not given)	13	-22%	-30%	-8%	10%	?
COc1ccccc1N(CC(=O)N/N=C/c1ccc(OCC(=O)NCc2ccco2)cc1)S(=O)(=O)c1ccc(C)cc1	-13	?	17%	?	-13%	13µM*
